Whole data set: some 33,000 sequences, median “E-score (-0.5 to 0.5)” near -0.041, cut for the highest 2% near 0.37. Only a selection was taken, and the highest values are over-represented in it overall.
target: T1, Ecm22 (UniProt Q05958); test: PBM E-score (8-mer binding enrichment) (E-score (-0.5 to 0.5)); higher = stronger / more preferred TF binding; conditions: protein concentration: 200 nM; construct: GST-full length
T1 sequence: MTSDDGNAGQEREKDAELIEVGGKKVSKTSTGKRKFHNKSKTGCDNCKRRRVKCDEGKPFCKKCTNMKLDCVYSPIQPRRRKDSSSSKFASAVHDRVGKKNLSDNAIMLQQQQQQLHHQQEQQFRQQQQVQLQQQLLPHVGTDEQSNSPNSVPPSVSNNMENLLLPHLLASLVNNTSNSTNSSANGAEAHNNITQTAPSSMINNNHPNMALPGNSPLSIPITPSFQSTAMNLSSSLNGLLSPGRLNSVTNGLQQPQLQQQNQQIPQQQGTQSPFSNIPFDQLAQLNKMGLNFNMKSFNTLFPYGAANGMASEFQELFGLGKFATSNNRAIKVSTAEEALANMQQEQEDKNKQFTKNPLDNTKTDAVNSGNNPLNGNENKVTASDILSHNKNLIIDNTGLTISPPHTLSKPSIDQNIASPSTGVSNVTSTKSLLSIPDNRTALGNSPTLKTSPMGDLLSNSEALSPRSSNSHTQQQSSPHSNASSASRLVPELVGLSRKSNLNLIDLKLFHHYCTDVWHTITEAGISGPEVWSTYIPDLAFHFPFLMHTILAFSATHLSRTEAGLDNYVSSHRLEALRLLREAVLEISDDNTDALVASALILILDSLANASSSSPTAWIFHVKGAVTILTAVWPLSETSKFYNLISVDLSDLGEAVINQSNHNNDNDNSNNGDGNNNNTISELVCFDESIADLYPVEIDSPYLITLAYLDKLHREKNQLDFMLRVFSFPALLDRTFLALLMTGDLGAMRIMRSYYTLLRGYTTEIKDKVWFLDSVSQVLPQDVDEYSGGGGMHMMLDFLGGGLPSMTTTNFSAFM
Summary of the method: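 PURExpress in vitro transcription/translation supplied GST-tagged yeast transcription factors, either full-length or DNA-binding domain. Applied at about 100-200 nM to universal all-10-mer Agilent arrays double-stranded by primer extension, the bound protein was detected with fluorescent anti-GST. E-scores, modified Wilcoxon-Mann-Whitney statistics, were given by the Universal PBM Analysis Suite to ungapped eight-base words pooled with their reverse complements after masliner normalisation.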

Row | Sequence | PBM E-score
1 | GGTCGTAA | 0.417
2 | TCTCGTCA | 0.0737
3 | CGGCGTAG | -0.00106
4 | AATATACG | 0.461
5 | GATTCGTA | 0.45
6 | CCGAGTAA | 0.256
7 | CGGATCGA | 0.219
8 | GAGGCTCA | -0.237
9 | GACGACAA | 0.155
10 | CACGTAGC | -0.026
11 | ATTGAGGA | -0.0867
12 | ACAATCGC | 0.226
13 | ATGAGATG | -0.227
14 | ACGACCTA | 0.384
15 | ACCCCGAC | -0.0233
16 | GGCTAGTA | -0.00889
17 | CTGTCGAA | -0.00303
18 | CCCGTATC | 0.327
19 | AATGGAAA | -0.198
20 | AGTTCGTC | 0.207
21 | GTGTCGCA | 0.162
22 | AACGAAGA | 0.421
23 | TACGTTCA | 0.276
24 | AGTTCTTG | -0.0776

Row | Sequence | PBM E-score
25 | ACTCCGGC | 0.0584
26 | ATGTATAC | 0.179
27 | CAGTTCCA | -0.0209
28 | ACCCCCCT | -0.25
29 | TCCGAGAA | 0.265
30 | ACTCGTAC | 0.484
31 | GCGTACCA | 0.273
32 | CCTACCTC | -0.0998
33 | CTTGGACC | -0.134
34 | ACACGAGG | 0.324
35 | AACCCTTG | -0.0616
36 | ACGCTACG | 0.382
37 | CTACGGTA | 0.0823
38 | AACTCGTC | 0.102
39 | AATACGAA | 0.419
40 | GTAACCTA | 0.00094
41 | TATACTGA | 0.182
42 | CAATCTAG | -0.0844
43 | GAAAGATC | 0.0489
44 | GAGTCTAA | -0.115
45 | GGTACTGA | -0.0769
46 | CGGGAACC | 0.0199
47 | GCTACGGA | 0.232
48 | CGTACGGC | 0.385

Row | Sequence | PBM E-score
49 | AGATACGC | 0.196
50 | GCTGCCTA | -0.101
51 | AACCGTTA | 0.0731
52 | ATCCTGCC | -0.0749
53 | CATCGTAC | 0.458
54 | GGCCCGGA | -0.142
55 | AGCGAGGA | 0.265
56 | GAAGAAGA | -0.0416
57 | AGCAATTA | -0.107
58 | CCGTATCG | 0.291
59 | CTCCGTTA | 0.0433
60 | AACGACTC | 0.388
61 | GTAACGAA | 0.306
62 | CATGCAAC | 0.0872
63 | GCTCGTAC | 0.486
64 | ACGATAAT | 0.309
65 | AGGAACGC | 0.208
66 | ATTCTACC | -0.12
67 | CCAAACGG | 0.287
68 | AATACGGT | 0.21
69 | AGTCGTTA | 0.273
70 | TAGACCGA | 0.175
71 | AACGAAGT | 0.419
72 | CCGTTCCA | 0.373

Row | Sequence | PBM E-score
73 | ACTTCGTG | 0.116
74 | CTCGACCA | -0.0786
75 | GCGTACTA | 0.152
76 | AAGCCATA | -0.0528
77 | GGGAGAAA | -0.141
78 | ATACGTAT | 0.374
79 | CCGAGGGC | 0.203
80 | CCGGTTAA | 0.132
81 | ACTGTACC | -0.0754
82 | AAACCACT | -0.153
83 | GAGAGACC | -0.21
84 | GACGTCTA | -0.23
85 | GGATCGTA | 0.434
86 | GCTCGTAA | 0.451
87 | CATACGTA | 0.288
88 | CCGGAGGA | -0.171
89 | GGCCGACC | -0.224
90 | CCCTCGTC | 0.119
91 | GAGGTTGA | -0.0744
92 | GATCGTGC | 0.0469
93 | TCGTACCA | 0.488
94 | CCCTGATA | -0.194
95 | CGGAAACG | 0.269
96 | CAACGACA | 0.346

Row | Sequence | PBM E-score
97 | CTGTGCCA | -0.185
98 | AATGCAGA | -0.0678
99 | AAAAACAG | -0.0439
100 | CGAGGACA | 0.0726
101 | AAAGCAGG | -0.203
102 | ACACGAAG | 0.249
103 | CGCACGCA | 0.141
104 | GATTCGCA | 0.227
105 | TGAACAAA | 0.165
106 | CATAGGAC | -0.091
107 | CCCCCGAG | -0.231
108 | ACGTACGA | 0.441
109 | AGTGTACC | -0.059
110 | CTACGAAC | 0.369
111 | AGTAAAGA | -0.225
112 | ACGTAGCA | 0.0433
113 | GACTTAGC | -0.147
114 | CCCGTTCG | 0.196
115 | CTGCTCTA | 0.0645
116 | ACCGTTTA | 0.432
117 | CATTGTCG | 0.0896
118 | AGTATGAC | 0.0876
119 | TCAAACGA | 0.452
120 | CTAAGGGA | 0.0248

Row | Sequence | PBM E-score
121 | GCGTACGC | 0.178
122 | CAACTCTC | -0.11
123 | GTTAACGA | 0.408
124 | AGACGAGG | 0.202
125 | AGCATCAG | -0.0729
126 | ATATACGA | 0.49
127 | ATAAGCCC | -0.136
128 | CCGTTAGA | 0.0314
129 | AGCTACGC | 0.141
130 | GACGAGAA | 0.138
131 | ATCGTACG | 0.437
132 | CGCGATCA | 0.179
133 | CCGTATCC | 0.337
134 | AATACTAG | 0.0461
135 | GCCGTAGA | 0.213
136 | AATCGAGC | 0.237
137 | CCTACAGC | -0.318
138 | ACCGAGTG | 0.159
139 | AGAAGCCA | -0.0549
140 | ACGAGTCG | 0.384
141 | GAATACGC | 0.152
142 | ACGAGACG | 0.394
143 | CCTAAGTA | 0.0729
144 | AAACGATA | 0.435

From the supplement of paper PMC3334620
